According to PubChem BioAssay (NCI):
The panel holds about 83,000 compounds, 20% with a hit somewhere; the sample as a whole holds those more often.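 Testing used 96-well plates and a 48-hour single-concentration exposure. Example: -40 means 40% of the starting cells died.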 A number with no mark means an inactive call. The source made the active and inactive calls. The calls were made as follows: active = growth percent below 10; inactive = the rest.

Key:
Assay in all cases: NCI-60 one-dose screen, 48 h (100 = growth as untreated, 0 = no growth, -100 = all killed)
Conditions in all cases: 10 µM unless noted
SR leukemia = tested on: SR leukemia
RPMI-8226 leukemia = tested on: RPMI-8226 leukemia
OVCAR-8 ovarian = tested on: OVCAR-8 ovarian
OVCAR-5 ovarian = tested on: OVCAR-5 ovarian
OVCAR-4 ovarian = tested on: OVCAR-4 ovarian
SK-OV-3 ovarian = tested on: SK-OV-3 ovarian
IGROV1 ovarian = tested on: IGROV1 ovarian
HS 578T breast = tested on: HS 578T breast
NCI/ADR-RES ovarian = tested on: NCI/ADR-RES ovarian
T-47D breast = tested on: T-47D breast
BT-549 breast = tested on: BT-549 breast
MDA-MB-435 melanoma = tested on: MDA-MB-435 melanoma
SW-620 colon = tested on: SW-620 colon
MCF7 breast = tested on: MCF7 breast
HCT-116 colon = tested on: HCT-116 colon
HCC-2998 colon = tested on: HCC-2998 colon
KM12 colon = tested on: KM12 colon
OVCAR-3 ovarian = tested on: OVCAR-3 ovarian

SMILES | growth (SR leukemia) | growth (RPMI-8226 leukemia) | growth (OVCAR-8 ovarian) | growth (OVCAR-5 ovarian) | growth (OVCAR-4 ovarian) | growth (SK-OV-3 ovarian) | growth (IGROV1 ovarian) | growth (HS 578T breast) | growth (NCI/ADR-RES ovarian) | growth (T-47D breast) | growth (BT-549 breast) | growth (MDA-MB-435 melanoma) | growth (SW-620 colon) | growth (MCF7 breast) | growth (HCT-116 colon) | growth (HCC-2998 colon) | growth (KM12 colon) | growth (OVCAR-3 ovarian)
O=C1CCCCC1(c1ccccc1)c1ccccc1 | 106% | 111% | 110% | 97.4% | 71.8% | 101% | 101% | 99.7% | 96.1% | 95% | 114% | 101% | 101% | 105% | 98.4% | 92.2% | 100% | 
CCCCN(CCCC)C(=N)c1ccnc2ccccc12 | 92.7% | 83.1% | 110% | 104% | 94% | 112% | 98.3% |  | 110% | 118% | 120% | 105% | 100% |  | 104% | 102% |  | 104%
CNc1ccc(Br)c2c1C(=O)c1ccccc1C2=O | 101% | 87.8% | 105% | 111% | 100% | 112% | 99.1% |  | 103% | 97.1% | 104% | 108% | 107% | 72.4% | 96.6% | 109% | 107% | 121%
COc1ccc(-c2nc(/C=N/Nc3cc(C)nc4ccc(Br)cc34)c(C)o2)cc1 | -21% (active) | -54.5% (active) | -53.3% (active) | -97.5% (active) | -94.9% (active) | 93.2% | -80.5% (active) | -44.4% (active) | -65.9% (active) | -42.1% (active) | 91% | -95.6% (active) | -86.6% (active) | -75.2% (active) | -74.6% (active) | -67.1% (active) | -90.4% (active) | 
N[C@H]1CN(C(=O)c2cc3cc(Br)c(F)c(F)c3[nH]2)C[C@@H]1O | 108% | 98% | 100% | 94.3% | 110% | 100% | 84.6% | 98.9% | 100% | 91.3% | 89.5% | 99.2% | 101% | 89.3% | 93.6% | 93.3% | 104% | 
COc1cc(/C=C/C(=O)N2CCN(C(=O)/C=C/c3cc(OC)c(OC)c(OC)c3)CC2)cc(OC)c1OC | 75.2% | 98.6% | 96.4% | 111% | 103% | 116% | 111% | 98.8% | 113% |  | 88.1% | 115% | 105% | 113% | 98.3% | 102% | 115% | 117%
NNc1cccc(/C=C/c2ccccc2)cc1=O | 31.8% | 29.8% | 57.8% | 82.3% | 45.9% | 76.4% | 33.6% |  | 59.6% |  | 69.1% | 73.2% | 54.7% | 36.1% | 33.8% | 70.2% | 59% | 54.6%
CC(C)(C)n1cc(-c2ccnc(NCCNS(=O)(=O)c3ccc(Cl)cc3)c2)c(-c2cccc(O)c2)n1 | 24.9% | 23.8% | 65.1% | 80.9% | 53.5% | 90.4% | 79.1% |  | 68.2% | 38% |  | 71.2% | 28% | 28.2% | 45.4% | 36.7% | 42.5% | 72.5%
O=c1[nH]c(Nc2ccc(S(=O)(=O)O)cc2)nc2nc(Nc3ccc(NC(=S)Nc4ccccc4)cc3)nc(-c3ccc(O)cc3O)c12 | 61.7% | 82.6% | 55.5% | 116% | 107% | 114% | 61.7% | 102% | 109% | 90.7% | 152% | 111% | 107% | 107% | 109% | 112% | 95.2% | 
O=C(Nc1ccncc1)C(=O)c1cn(S(=O)(=O)c2ccc(Oc3ccccc3)cc2)c2ccccc12 | 92.9% | 76.4% | 99.3% | 87.5% | 88.3% | 86.4% | 82.7% |  | 92.5% | 66.4% | 94.9% | 94.1% | 94.2% | 94.3% | 87.9% | 81.5% | 99.1% | 112%
CCN(CC)CCOC(=O)C(c1ccccc1)(c1ccccc1)C(C)C | 84% | 96% | 87% | 87.2% | 94.8% | 81.9% | 78.2% |  | 79.2% | 86% |  | 90.8% | 97.3% |  | 92.2% | 96.9% | 90.7% | 80.5%
COc1ccc(NC(=O)CSc2nc(-c3ccc(OC)c(OC)c3)cc(-c3cc(OC)c(OC)c(OC)c3)n2)cc1 | 104% | 78.2% | 94.2% | 99.1% | 106% | 109% | 122% | 90.8% | 98.7% |  | 95.5% | 112% | 105% | 94% | 90.3% | 111% | 98.4% | 114%
COc1cc(Cn2cc3c(c2)-c2oncc2CC3)cc(OC)c1OC | 11.3% | 22.8% | 16.6% | 41.2% | 48% | -5.27% (active) | 1.48% (active) | 7.08% (active) | -13.9% (active) |  | 36.7% | -29.9% (active) | 27.1% |  | 8.52% (active) | 12.1% | 3.04% (active) | -40.5% (active)
Cc1c(C(=O)/C=C/c2csc3ccccc23)[n+](=O)c2ccccc2n1[O-] | 13.5% | 7.86% (active) | 21.1% | 94.5% | 43.5% | 76.4% | 16.6% |  | 22.5% | 21.5% | 20.1% | 67.7% | 26.3% | 9.38% (active) | 16% | 78.5% | 48.4% | -38.8% (active)
Nc1cccc(Cl)c1N | 92.5% | 69.3% | 105% | 108% | 94.4% | 94.3% | 88% | 98.9% | 102% | 54.6% | 97.6% | 106% | 101% | 39.6% | 100% | 84.2% | 99.5% | 
CCCCCc1cc[n+](CC(=O)c2ccc([N+](=O)[O-])cc2)cc1 | 73.2% | 45.1% | 77% | 109% | 26.3% | 93.9% | 110% |  | 110% | 56.7% | 77% | 68.2% | 49% | 43% | 21.2% | 58.1% | 50% | 58.8%
Fc1ccc(-c2nc(-c3nc4ncccc4[nH]3)cc3c2[nH]c2ccccc23)cc1F | 76% | 45.7% | 66.6% | 93.5% | 60.2% | 111% | 62.3% |  | 61.4% | 51.7% | 84% | 66.1% | 102% | 38.7% | 30.3% | 100% | 71.9% | 82%
Cc1ccc(S(=O)(=O)/C(=C\c2ccc(Cl)cc2)C(=O)c2ccccc2)cc1 | 105% | 103% | 107% | 114% | 107% | 96.9% | 109% |  | 104% | 95.3% | 102% | 88.7% | 106% | 82.3% | 106% | 107% | 111% | 119%
Cc1cccc(/C=N/Nc2cc(C)c3cccc(C)c3n2)n1 | 47.2% | 60.8% | 83.3% | 94.3% | 90.2% | 115% | 96.7% | 108% | 84.5% | 83% | 91.4% | 96.3% | 94.7% | 48.4% | 65.1% | 108% | 97.5% | 
